Giardia kill – Giardia lamblia killing | actives 0.15% (n = 340,000) | activity change, % at 7.66 µM, hits read low | AID 540267 | Giardia lamblia trophozoite viability; in the data active means activity change below about -80%; inconclusive means between about -30% and that limit;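 further: parasites exposed to compound for two days anaerobically before the ATP read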
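Media and compound were dispensed first, then trophozoites at 100 cells/well; plates sat 48 hrs at 37 deg C without oxygen before ATP luminescence reagent was added and read after 15-30 min at room temperature.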
RORgamma inh – blocks mouse ROR gamma transcriptional activity; actives 5.4% (n = 310,000); Potency, µM (series often up to 53.6 µM), actives largely listed as inhibitors; P51450; AID 2551; Drosophila S2 Gal4-RORgamma UAS-luciferase reporter, 20 h; further: nearly all actives have a fitted effect of over 60% in size
Target sequence (P51450 whole entry, looked up, the tested form may be a part): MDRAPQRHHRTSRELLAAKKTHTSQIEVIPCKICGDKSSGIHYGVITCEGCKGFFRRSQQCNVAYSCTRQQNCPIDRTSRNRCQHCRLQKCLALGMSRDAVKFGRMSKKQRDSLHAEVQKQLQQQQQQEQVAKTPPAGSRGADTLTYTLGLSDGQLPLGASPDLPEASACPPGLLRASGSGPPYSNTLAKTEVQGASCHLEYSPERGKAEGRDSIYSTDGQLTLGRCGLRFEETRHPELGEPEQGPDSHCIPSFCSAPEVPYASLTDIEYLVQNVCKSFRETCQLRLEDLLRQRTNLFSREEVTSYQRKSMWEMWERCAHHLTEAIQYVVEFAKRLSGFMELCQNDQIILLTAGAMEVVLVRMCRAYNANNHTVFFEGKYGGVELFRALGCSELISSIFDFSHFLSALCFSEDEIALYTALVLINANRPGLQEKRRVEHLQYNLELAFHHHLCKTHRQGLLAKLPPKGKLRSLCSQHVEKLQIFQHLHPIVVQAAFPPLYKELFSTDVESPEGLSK
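ROR gamma transcriptional activity was tracked as Gal4-UAS luciferase output in stably transfected Drosophila Schneider cells, with compound added 1 hr before 700 uM copper sulfate induction and a 20 hr ambient-temperature incubation.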
p53 reactivator – restores transcriptional activity of mutant p53 | H1299 p53-A138V BP100-luciferase reporter, luminescence, 24 h | Potency, µM (series often up to 92.2 µM), hits mostly activators | actives 0.063% (n = 320,000) | AID 504706; further: nearly all actives have a fitted effect of over 45% in size
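H1299 (p53-null), stable ts p53-A138V + BP100-Luc; 1000 cells/well, Opti-MEM/10% FBS; cpd 4 pt, 1:5; 24 h, 37 deg C, 5% CO2; detection reagent 10 min RT; luminescence.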
VP16 counter – Gal4-VP16 reporter inhibition counter-screen | Drosophila S2 Gal4-VP16 UAS-luciferase, luminescence, 20 h | Potency, µM (titrated, usually from 53.6 µM), usual class: inhibitors | actives 3.5% (n = 310,000) | AID 2546;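 further: Gal4-VP16 expression switched on by copper sulfate through the metallothionein promoter; nearly all actives have a fitted effect of over 50% in size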
BRCA1 expr act – BRCA1 expression activation | MCF7-BRCA1-FFLuc reporter, luminescence, 48 h; response scale: scaled: vehicle 0%, 10 µM genistein 100% | Potency, µM (doses to about 46.1 µM), usual class: activators | actives 1.1% (n = 380,000) | AID 624202; further: nearly all actives have a fitted effect of over 80% in size
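MCF7 cells carrying a BRCA1-firefly luciferase reporter (2000 cells/well, phenol-red free MEM) were attached for 2 h at 37 °C, then given compounds for 48 h. Luminescence was read 15 min after luciferase reagent; activity normalized to genistein (10 microM) and DMSO.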
ELG1 repair inh – blocks ELG1-dependent DNA repair in HEK293T cells; HEK293T ELG1-luciferase reporter, luminescence, 16 h; DNA damage induced by 5-fluorouridine; Potency, µM (highest dose often 46.1 µM), most hits filed as inhibitors; actives 2.3% (n = 330,000); further: nearly all actives have a fitted effect of over 55% in size
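Quantitative HTS, concentration-response format. 2,000 cells/well co-treated with 5-fluorouridine and compound, 16 hr in 5% CO2 at 37 °C; ONE-Glo luminescence read after 30 min.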
Large screens that a line does not name were inactive. In the library only some 7.6% were active in any assay of this set; here they are far more common. Unless noted, the call rests on the fitted dose curve; in most records, active means well fitted curve in the direction sought with a large enough effect; inconclusive means small, poorly fitted or top-dose-only effect, or another doubt; inactive means no such curve, though single readings can be large; an effect the other way counts as inactive or inconclusive.

COc1ccccc1/C=N/NC(=O)c1ccccc1Cl	none
COc1ccc(NC(=S)NC(C)C(c2ccccc2)N2CCOCC2)cc1 (stereo not given)	RORgamma inh 4.47µM, VP16 counter inconclusive
COc1ccc(Cc2nc3ccc(C(=O)N4CCCCC4CCO)cc3o2)cc1 (stereo not given)	none
O=C(NC1CCCC1)c1cnn2c(C(F)(F)F)cc(-c3ccc4c(c3)OCO4)nc12	ELG1 repair inh 4.11µM
CCC(=O)NCCc1nc2cc(NC(=O)c3cccs3)ccc2n1C	p53 reactivator inconclusive, ELG1 repair inh inconclusive
CCOC(=O)N1CCC(c2cc(=O)n3[nH]c(-c4ccccc4)cc3n2)CC1	none
COc1ccc(NC(C)C(=O)N/N=C/c2c(O)ccc3ccccc23)cc1 (stereo not given)	RORgamma inh 1.6µM, VP16 counter 3.5µM, ELG1 repair inh inconclusive
COc1cc(NC(=S)NC(C)=O)ccc1NC(=O)C(C)C	p53 reactivator inconclusive, ELG1 repair inh inconclusive
COc1ccc(C(=O)Nc2nc3c(s2)Cc2cc(OC)ccc2-3)cc1	RORgamma inh inconclusive, VP16 counter 35µM, ELG1 repair inh inconclusive
O=C(C[C@@H]1C/C=C/CC[C@@H](Cc2ccc(F)cc2)C(=O)O[C@@H](c2ccccc2)CNC1=O)NCCO	ELG1 repair inh 7.3µM (no result: RORgamma inh, VP16 counter)
O=C1ON=C(c2ccccc2)/C1=C/c1ccc(-c2ccccc2[N+](=O)[O-])o1	RORgamma inh inconclusive, VP16 counter 10µM, ELG1 repair inh inconclusive
Cc1ccccc1C(=O)Nc1sc2c(c1C(=O)O)CCC2	BRCA1 expr act inconclusive
COc1ccc(C(=O)Nc2ccc(N3CCOCC3)cc2)cc1S(=O)(=O)N1CCOCC1	none (no result: RORgamma inh, VP16 counter)
Cc1ccsc1/C=N/NC(=O)c1nnn(-c2nonc2N)c1-c1ccc2c(c1)OCO2	Giardia kill inconclusive, RORgamma inh 10µM, VP16 counter inconclusive, ELG1 repair inh inconclusive
CNc1cc(CSC)nc(SCc2ccc(Cl)cc2Cl)n1	none
CC(NC(=O)c1sc2cc([N+](=O)[O-])ccc2c1Cl)C(C)(C)C (stereo not given)	RORgamma inh inconclusive, VP16 counter 13µM
CCc1ccc(NC(=O)Nc2ccsc2C(=O)OC)cc1	RORgamma inh 8.91µM, p53 reactivator inconclusive, VP16 counter inconclusive, ELG1 repair inh inconclusive
O=C(CSc1ncnc2scc(-c3ccccc3)c12)N1CCN(Cc2ccc3c(c2)OCO3)CC1	RORgamma inh 22µM, VP16 counter inconclusive, ELG1 repair inh inconclusive
CC(NC(=O)COC(=O)c1ccc([N+](=O)[O-])s1)c1ccccc1 (stereo not given)	RORgamma inh 11µM
O=C(Cn1cnc2c(OCc3ccccc3)ncnc21)NCC1CCCO1 (stereo not given)	none (no result: RORgamma inh, VP16 counter)
CC(C)(C)c1ccc(C(=O)NC(=S)Nc2nc3c(s2)CCCC3)cc1	RORgamma inh 1.8µM, p53 reactivator inconclusive, VP16 counter 4.5µM, ELG1 repair inh inconclusive
CN1CCN(C(c2ccc(Cl)cc2)c2cc(Cl)c3cccnc3c2O)CC1 (stereo not given)	RORgamma inh 3.2µM, p53 reactivator inconclusive, VP16 counter 1.4µM
O=C(NCc1ccco1)c1ccc(COc2cc(Cl)ccc2Cl)cc1	p53 reactivator inconclusive, BRCA1 expr act 7.94µM
CCCCNC(=O)C1(NC(=O)Nc2ccccc2)CCCCC1	none
FC(F)(F)c1nnc(-c2ccccc2)nc1Sc1ccc(Cl)cc1	RORgamma inh 6.3µM, VP16 counter inconclusive
O=C(CCc1ccccc1)Nc1ccc2c(c1)OCCO2	p53 reactivator inconclusive, BRCA1 expr act 11µM, ELG1 repair inh inconclusive
C=C(C)c1cccc(C(C)(C)NC(=O)NCCCn2ccnc2)c1	none
N#Cc1ccc(NC(=O)CNc2cc(S(=O)(=O)N3CCOCC3)ccc2NCC2CCCO2)cc1 (stereo not given)	ELG1 repair inh 8.2µM
N/C(COc1ccc(F)cc1)=N\NC(=O)c1cccnc1Oc1ccccc1	RORgamma inh 2.51µM, VP16 counter 4.47µM
CCCCC(=O)NC(c1cccs1)c1cc(Cl)c2cccnc2c1O (stereo not given)	RORgamma inh 2.5µM, VP16 counter 3.5µM, ELG1 repair inh inconclusive
CSCCC(NC(=O)COc1ccccc1)C(=O)N1CCC(C(N)=O)CC1 (stereo not given)	none (no result: RORgamma inh, VP16 counter)
COc1ccccc1C1OC(c2cccc([N+](=O)[O-])c2)=NN1C(C)=O (stereo not given)	none
O=[N+]([O-])c1cccc(-c2nc(-c3ccccn3)no2)c1	Giardia kill inconclusive, RORgamma inh 11.2µM, VP16 counter inconclusive, ELG1 repair inh inconclusive
Cc1cccc(NCC(=O)NNC(=S)Nc2ccccc2)c1	RORgamma inh 11.2µM, VP16 counter inconclusive
O=C(N/N=C/c1cn(-c2cccs2)nc1-c1ccccc1)c1ccccc1Br	RORgamma inh 5.62µM, p53 reactivator inconclusive, VP16 counter 6.31µM, ELG1 repair inh inconclusive
COc1ccc(OCCC(=O)N2CCCCC2)cc1	RORgamma inh inconclusive, BRCA1 expr act 11.2µM, ELG1 repair inh inconclusive
C[C@H](NS(=O)(=O)c1ccccc1)C(=O)N1CCN(C(c2ccccc2)c2ccccc2)CC1	ELG1 repair inh 25.9µM (no result: RORgamma inh, VP16 counter)
Cc1cc2ncc(-c3ccc(Cl)cc3)cn2n1	BRCA1 expr act inconclusive, ELG1 repair inh inconclusive
O=C(Nc1ccccn1)c1cc(-c2cccc(Cl)c2)nc2ccccc12	RORgamma inh inconclusive, ELG1 repair inh 18µM
COc1ccc(-n2c(/C=C(\C)O)nc(=O)c3c(C)cc(C)nc32)cc1	ELG1 repair inh 8.2µM
COCCNC(=O)c1cc2cc3ccc(OC)cc3nc2o1	VP16 counter inconclusive, BRCA1 expr act inconclusive, ELG1 repair inh inconclusive
Cc1cccc(NC(=S)NNC(=O)Cc2ccccc2)c1	RORgamma inh 11.2µM, VP16 counter inconclusive
CS(=O)(=O)N(CC(=O)N1CCCC1)Cc1ccc(F)cc1	none
CC(C)Cn1c(-c2csc3ccccc23)n[nH]c1=S	RORgamma inh 1.1µM, VP16 counter 6.3µM
CCOc1ccc(/C(C)=N\NC(=O)Cc2ccccc2)cc1	Giardia kill inconclusive (no result: p53 reactivator)
Cc1ccc2nc(C)c(C(=O)N/N=C/c3cccs3)cc2c1	none
O=C(NC(Cc1ccc2c(c1)OCO2)C(=O)NC(Cc1ccccc1)C(=O)O)c1ccccc1 (stereo not given)	none
CCc1cccc2c(C(=O)COC(=O)[C@@H]3CC(O)CN3S(=O)(=O)c3ccccc3[N+](=O)[O-])c[nH]c12 (stereo not given in full)	ELG1 repair inh inconclusive (no result: RORgamma inh, VP16 counter)
COc1ccc(C(=S)N2CCOCC2)cc1OC(=O)c1ccc([N+](=O)[O-])cc1	none
COc1cc2c(cc1OC)C(c1ccc(C)cc1)NC(=O)C2 (stereo not given)	none (no result: p53 reactivator)
Cc1cc(=O)cc(C)n1-c1ccccc1N1CCOCC1	none
Cc1cccc(NC(=O)c2nc[nH]c2C(=O)Nc2cccc(C)c2)c1	RORgamma inh 1.41µM, VP16 counter 2.82µM
Cc1cc(NC(=O)COC(=O)c2oc3c(ccc4ccccc43)c2C)no1	RORgamma inh inconclusive, VP16 counter 11.2µM, ELG1 repair inh inconclusive
CCN(CC(=O)NCc1ccc(F)cc1)Cc1nc2cc(Cl)ccc2c(=O)[nH]1	VP16 counter inconclusive
CCOC(=O)c1sc(NC(=O)CCN2CCCCCC2)c(C(=O)OCC)c1C	RORgamma inh 11µM, VP16 counter inconclusive
